Where “and” joins values, the source holds several entries; their conditions need not be identical. Identical values can stand only once. Inconclusive results are not listed. Calls of active or inactive are those of the source. The call rests on the fitted dose curve; in most records, active means well fitted activation curve with a large enough effect; inconclusive means small, poorly fitted or top-dose-only effect; inactive means no such curve, though single readings can be large or run the other way.
Biological target: Cellular tumor antigen p53 (Homo sapiens) (UniProt P04637)
Sequence (P04637 whole entry, looked up): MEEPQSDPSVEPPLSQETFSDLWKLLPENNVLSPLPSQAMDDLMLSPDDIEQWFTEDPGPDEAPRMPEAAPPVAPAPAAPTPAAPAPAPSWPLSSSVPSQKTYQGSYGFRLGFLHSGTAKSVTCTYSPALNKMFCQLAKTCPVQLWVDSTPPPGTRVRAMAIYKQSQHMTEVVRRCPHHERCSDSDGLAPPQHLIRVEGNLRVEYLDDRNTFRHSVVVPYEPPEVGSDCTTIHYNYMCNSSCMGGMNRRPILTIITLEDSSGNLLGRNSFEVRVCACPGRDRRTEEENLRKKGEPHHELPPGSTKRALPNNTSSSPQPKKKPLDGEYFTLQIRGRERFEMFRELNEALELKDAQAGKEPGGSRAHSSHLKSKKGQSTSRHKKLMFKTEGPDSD
Test: Primary qHTS for small molecule compounds that upregulate eGFP-tagged delta133p53alpha (in N-terminal) cells. (AID 2060322); further: nearly all actives have a fitted effect of over 75% in size;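 on activation: cells pre-induced with doxycycline then dosed without doxycycline; series mostly up to about 56 µM; 0% = DMSO vehicle and 100% = reference activator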
Details: NCI-H358 eGFP-delta133p53alpha fluorescence, 24 h; activation: stronger effect = higher value
Summary of the method: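 NCI-H358 cells pre-induced 24 h with 10 ng/ml doxycycline for eGFP-delta133p53alpha, plated dox-free and exposed 24 h at 37C to titrated compounds. Fixed, Hoechst-stained; gated GFP peak intensity by laser scanning cytometry, normalized to DMSO (0%) and 57.5 uM 5-azacytidine (100%).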
Potency means the concentration at half of the fitted maximal effect.

Which activation does the source give for `CC(C)NCC(O)c1ccccc1Cl` (stereo unspecified) here?
The activation was 21.8% (inactive).

For `CC(=CCCC1=CCC(C2=CC(=O)OC2O)OC1O)CCC1=C(C)CCCC1(C)C` (stereo unspecified), which activation is on record?
The activation was 16.4% (inactive).

With `CCN(C(C)=O)c1cccc(-c2ccnc3c(C#N)cnn23)c1` as the molecule, how does the activation read?
The activation was -16.4% (inactive).

Which activation does the source give for `O=C(O)COc1nc(Cl)c(Cl)cc1Cl` here?
Its activation is 6.21% (inactive).

`CCOP(=O)(NC(C)C)Oc1ccc(SC)c(C)c1` (stereo unspecified) was tested. Which activation did it give?
Its activation is 10.7% (inactive).

With `CC(C)NC(C)C` as the molecule, how does the activation read?
The activation was -1.69% (inactive).

How did the activation turn out when `C[C@]12CC[C@H]3[C@@H](CCC4=CC(=O)CC[C@@H]43)[C@@H]1CC[C@@H]2OC(=O)CCc1ccccc1` was run?
The activation was 2.51% (inactive).

With `Cc1ncc2n1-c1ccc(Cl)cc1C(c1ccccc1F)=NC2` as the molecule, how does the activation read?
The activation was -27.7% (inactive).

How did the activation turn out when `CCC(=O)CCCCC[C@@H]1NC(=O)[C@H]2CCCCN2C(=O)[C@H]([C@@H](C)CC)NC(=O)[C@H](Cc2cn(OC)c3ccccc23)NC1=O` was run?
Its activation is -11.2% (inactive).

`Nc1ccc(Cl)cc1` was tested. Which activation did it give?
The activation was -6.21% (inactive).

Which activation does the source give for `CN(C)CCc1ccc(O)cc1` here?
Its activation is -14.3% (inactive) and -6.21% (inactive).

For `O=c1c(C2CC(c3ccc(-c4ccc(Br)cc4)cc3)Cc3ccccc32)c(O)sc2ccccc12` (stereo unspecified), which activation is on record?
The activation was -13% (inactive).

How did the activation turn out when `COc1cc(N)c(Cl)cc1C(=O)NC1CN2CCC1CC2` (stereo unspecified) was run?
Its activation is 10.7% (inactive).

For `OC(O)C(Cl)(Cl)Cl`, which activation is on record?
Its activation is -29.9% (inactive).

For `C[C@]12CC[C@H]3[C@@H](CC[C@@]45O[C@H]4C(O)=C(C#N)C[C@]35C)[C@H]1CC[C@H]2O`, which Potency is on record?
The Potency was 21.7 µM (active).

For `CC(C(O)c1ccccc1)N(C)C/C=C/c1ccccc1` (stereo unspecified), which activation is on record?
The activation was -4.18% (inactive).

From PubChem BioAssay (NCATS)
